Screening data deposited in PubChem by The Scripps Research Institute Molecular Screening Center.
Rows were chosen to be rich in hits. Some 3.5% of all compounds tested hit in one or more screens of this group.
TEAD-YAP inh: TEAD-YAP interaction inhibition, primary screen, TEAD-YAP interaction inhibitor project, luminescence, HEK-TIYL cells; TEAD-Gal4/YAP UAS-luciferase luminescence; inhibition, % at 9.12 µM; hit rate 1.4% among 640,000; in the data active means inhibition above about 32%
GPR151 ag: activators of human GPR151, primary screen, cell-based, PathHunter beta-arrestin, luminescence; hit rate 1% among 650,000; activation, % at 11.2 µM; AID 1508602, 2020; G-protein coupled receptor 151 (Homo sapiens), Q8TDV0; PathHunter beta-arrestin GPR151 cells; in the data active means activation above about 4.9%
FBW7 activator: FBW7 E3 ligase activators, primary screen, biochemical, AlphaScreen, human; hit rate 0.13% among 650,000; AlphaScreen FBW7–phospho-cyclin E peptide binding, activator screen; F-box/WD repeat-containing protein 7 (Homo sapiens), Q969H0; normalized activity (activation), % at 26.1 µM; in the data active means normalized activity above about 1.9%;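 further: purified mutant Fbw7 with reduced substrate affinity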
MITF primary: MITF inhibitors, primary screen, biochemical, AlphaScreen, human; Microphthalmia-associated transcription factor (Homo sapiens), O75030; AlphaScreen MITF homodimerization, bead proximity signal; inhibition, % at 2.6 µM; hit rate 0.91% among 650,000; AID 1259374, 2018; in the data active means inhibition above about 50%
Target sequence (O75030 whole entry, looked up): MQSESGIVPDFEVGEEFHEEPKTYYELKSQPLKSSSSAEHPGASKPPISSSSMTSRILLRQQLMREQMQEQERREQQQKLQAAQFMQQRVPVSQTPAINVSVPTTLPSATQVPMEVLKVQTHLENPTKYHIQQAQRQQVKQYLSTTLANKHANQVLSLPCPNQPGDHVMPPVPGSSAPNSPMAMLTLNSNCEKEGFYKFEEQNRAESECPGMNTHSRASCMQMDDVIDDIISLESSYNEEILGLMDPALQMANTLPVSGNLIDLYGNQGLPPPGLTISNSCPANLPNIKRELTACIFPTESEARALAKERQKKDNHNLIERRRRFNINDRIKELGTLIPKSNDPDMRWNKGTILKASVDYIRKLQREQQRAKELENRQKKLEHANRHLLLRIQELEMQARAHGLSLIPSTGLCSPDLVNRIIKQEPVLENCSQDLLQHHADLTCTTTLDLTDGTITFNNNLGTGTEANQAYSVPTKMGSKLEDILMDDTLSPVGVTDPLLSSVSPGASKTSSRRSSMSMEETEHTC
GPR151 confirm: GPR151 activators, triplicate retest, confirmation, cell-based, PathHunter beta-arrestin, luminescence; activation, % at 11.2 µM; 6,700 tested, under 10 active; shares compounds with GPR151 ag; GPR151 PathHunter beta-arrestin cells, 90 min; % of EA-reagent control over plate median;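 active means mean percent activation across replicates above the confirmation screen cutoff of 4.91%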
GPR119 ag: GPR119 activators in beta-arrestin cells, counter-screen for GPR151 activator project, cell-based, PathHunter beta-arrestin, luminescence, triplicate; shares compounds with GPR151 ag; 90 min; 0 = compound-well median, 100 = enzyme-acceptor control; activation, % at 11.2 µM; hit rate 0.3% among 6,700;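 active means mean percent activation in the counterscreen above 29.09%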;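 further: counterscreen on off-target GPR119 to flag nonselective hits from the GPR151 activator screen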
Of the large screens only hits and unclear results are named; the others gave an inactive call (follow-up assays come after a bar, where shown); ! = a repeat was not active.

O=C(O)CN(CCOCCOCCN(CC(=O)O)CC(=O)O)CC(=O)O	none
COc1cc(C(=O)N2CCN(CC3CC=CCC3)CC2)cc(OC)c1OC (stereo unspecified)	none
C#CCOc1c(Cl)cc(/C=N/N2C(=O)C3C4C=CC(C4)C3C2=O)cc1OCC (stereo unspecified)	none
COC(=O)c1ccccc1NC(=O)c1noc2c1CCc1ccccc1-2	none
O=C(Nc1nc(-c2cc3ccccc3oc2=O)cs1)c1ccc(S(=O)(=O)N2CCc3ccccc32)cc1	GPR151 ag 5.0 | GPR151 confirm inactive | GPR119 ag inactive
O=C(CCC(=O)Nc1ccc(Br)cc1)N/N=C/c1cccs1	GPR151 ag 6.0 | GPR151 confirm inactive | GPR119 ag inactive
N#C/C(=C\c1cn(Cc2ccccc2)c2ccccc12)C(=O)NC1CC1	GPR151 ag 5.2 | GPR151 confirm inactive | GPR119 ag inactive
COc1ccc(CCNC(=O)Cc2ccc(Cl)cc2)cc1	none
COC(=O)c1cccc(NC(=O)COc2cc(C)ccc2C(C)(C)C)c1	none
COc1cc(CN2CCN(c3ccccc3Cl)CC2)cc2c1OCO2	GPR151 ag 5.5 | GPR151 confirm inactive | GPR119 ag inactive
Cc1ccc([N+](=O)[O-])cc1NC(=O)Cc1ccc(F)cc1	GPR151 ag 5.4 | GPR151 confirm inactive | GPR119 ag inactive
COc1ccc2nccnc2c1[N+](=O)[O-]	GPR151 ag 12.9 | GPR151 confirm inactive | GPR119 ag inactive
Cc1cc(C)cc(OCC(=O)N/N=C/c2c[nH]c3ccccc23)c1	none
Cc1ccc(-c2nnc(Nc3ccc(Br)cc3)c3ccccc23)cc1S(=O)(=O)N1CCOCC1	GPR151 ag 5.0 | GPR151 confirm inactive | GPR119 ag inactive
O=C(Oc1cccc2cccnc12)c1ccc(F)cc1	none
CCC(=O)c1ccccc1NN1c2ccccc2C(=O)C1(C)OC (stereo unspecified)	none
COC(=O)c1[nH]c2c(c1C)C(=O)CC(c1ccc(C)cc1)C2 (stereo unspecified)	none
CCc1ccccc1NS(=O)(=O)c1ccc2c(c1)OCCN2C	none
COCCNc1nc2ccccn2c(=O)c1/C=C1\SC(=S)NC1=O	GPR151 ag 5.0! | GPR151 confirm inactive | GPR119 ag inactive
CC1CN(C(=S)NC(=O)C(C)(C)C)CC(C)O1 (stereo unspecified)	GPR151 ag 7.3 | GPR151 confirm inactive | GPR119 ag inactive
COc1ccc(NC(=O)Nc2ccc(CN3CCN(C)CC3)cc2)cc1	none
O=C(CCc1ccccc1)Nc1ccccc1C(=O)NCc1ccccc1	GPR151 ag 8.0 | GPR151 confirm inactive | GPR119 ag inactive
CC(c1ccco1)N(C)Cc1ccc(C(=O)NC23CC4CC(CC(C4)C2)C3)c(=O)[nH]1 (stereo unspecified)	GPR151 ag 11 | GPR151 confirm inactive | GPR119 ag inactive
O=C(Nc1ccc(S(=O)(=O)NCc2ccccc2)cc1)N1CCCC1	GPR151 ag 7.0 | GPR151 confirm inactive | GPR119 ag inactive
CCOC(=O)c1ccc(N=c2oc3c(C)ncc(CO)c3cc2C(=O)Nc2ccc(OC)cc2)cc1	none
O=C(NC(=S)Nc1ncccn1)c1cc2ccccc2oc1=O	none
CC(=O)c1ccc(NC(=O)CSc2ccc(C)cc2)cc1	GPR151 ag 5.5 | GPR151 confirm inactive | GPR119 ag inactive
CCOC(=O)C1(CCc2ccccc2)CCN(Cc2cnc(C)s2)CC1	GPR151 ag 9.8 | GPR151 confirm inactive | GPR119 ag inactive
O=C(Nc1sc2c(c1C(=O)N1CCCCC1)CCCCC2)c1ccccc1F	none
O=C(NNC(=O)c1ccccc1F)c1ccc(Cl)nc1	GPR151 ag 4.9 | GPR151 confirm inactive | GPR119 ag inactive
CSc1cccc(NC(=O)COc2ccc(S(=O)(=O)NC3CCCCC3)cc2)c1	GPR151 ag 5.3 | GPR151 confirm inactive | GPR119 ag inactive
Cc1sc2ncn(CC(=O)NCC(=O)Nc3ccc(Oc4ccccc4)cc3)c(=O)c2c1C	none
COc1cc(CN2CCCC2)cc(OC)c1OC	none
CCOc1ccccc1N1CCN(Cc2cccc(OC)c2O)CC1	none
CCC1CCCCN1C(=O)CSc1nc2nc(C)c(Cc3ccccc3C)c(C)n2n1 (stereo unspecified)	GPR151 ag 5.2 | GPR151 confirm inactive | GPR119 ag inactive
CC(=O)Nc1ccc(-c2nc3ccc(C)cc3[nH]2)cc1	none
COc1cc(-c2cnc3c(Nc4ccc(Cl)cc4)nccn23)cc(OC)c1OC	none
CC(C)[C@H](NC(=O)c1ccc(F)cc1)C(=O)OCC(=O)Nc1ccc(C#N)cc1	GPR151 ag 7.4 | GPR151 confirm inactive | GPR119 ag inactive
O=C(CN1CC(=O)N2CCCC2C1=O)NCc1cccc(Cl)c1 (stereo unspecified)	GPR151 ag 10 | GPR151 confirm inactive | GPR119 ag inactive
COCCCNC(=O)Nc1nnc(N(C)Cc2ccccc2)s1	none
Cc1ccccc1-n1c2nc(=O)[nH]c(=O)c-2cc2c(Cl)cccc21	GPR151 ag 8.3 | GPR151 confirm inactive | GPR119 ag inactive
Cc1ncn(-c2ccc(Nc3ncc(Cl)c(-c4cn[nH]c4)n3)cc2)n1	none
COCCCNC(=O)c1ccc(OC)cc1	none
Cc1nn(C)c(C)c1NC(=O)CCCl	none
O=C(Cc1ccccc1)NCC(=O)OCc1ccccc1	GPR151 ag 6.3 | GPR151 confirm inactive | GPR119 ag inactive
COc1ccc(C)cc1NC(=O)Cc1c(C(=O)O)n(C)c2ccccc12	none
O=C(Nc1nc(-c2cc(Cl)sc2Cl)cs1)c1ccccc1Cl	none
COc1ccc(-c2cc(C(=O)N(C)Cc3ccccc3)on2)cc1OC	GPR151 ag 5.9 | GPR151 confirm inactive | GPR119 ag inactive
CCOC(=O)c1c(NC(=O)c2cccs2)sc(C(=O)Nc2ccc(OC)cc2OC)c1C	GPR151 ag 5.2 | GPR151 confirm inactive | GPR119 ag inactive
CC(C)CCn1nc(C(=O)NN)c2ccccc2c1=O	GPR151 ag 6.0 | GPR151 confirm inactive | GPR119 ag inactive
